Measurements published in ChEMBL document CHEMBL4888484, “Replenishing the malaria drug discovery pipeline: Screening and hit evaluation of the MMV Hit Generation Library 1 (HGL1) against asexual blood stage Plasmodium falciparum ,using a nano luciferase reporter read-out” (2022).
Among all 4,800 compounds or so, about 410 (8.5%) showed an effect of 50% or more. The full list was thinned out, with strong results kept by preference.

test system: Plasmodium falciparum; assay: Confirmatory screen in NF54 pLDH assay, in single point, at 2uM, 72h; format: functional, Erythrocyte; settings: timepoint 72 hour

Compound	% Inhibition [%]
O=C(Nc1c(S(=O)(=O)c2ccccc2)c2nc3ccccc3nc2n1CCc1ccccc1)c1ccc(Cl)cc1	96
CC1CCCC(C)C12NC(=O)N(CN1CCN(CCOc3ccccc3Cl)CC1)C2=O (stereo unspecified)	5
O=C(NCC1CCOCC1)c1ccc2n[nH]c(=O)n2c1	6
COc1ncnc2c1CN(C(=O)c1cc3c(s1)CC[C@H](C)C3)CC2	13
O=C1Nc2ccc(Br)cc2C1=O	13
Cc1ccc2c(c1)CCCN2S(=O)(=O)c1ccc2ccccc2c1	-7
Cc1cccc2ncnc(N(C)[C@@H](C)Cc3ccc(O)cc3)c12	84
c1ccc(C(c2ccccc2)N2CCN(c3nn4cnnc4c4ccccc34)CC2)cc1	65
CC[C@H]1Cn2c(C(=O)NCc3ccc4c(c3)OCO4)cc3c(Cl)ccc(c32)O1	-10
Cc1cc2nc(C)c(=O)n(Cc3ccc(C(=O)NCc4ccco4)cc3)c2cc1C	8
Cc1nn(-c2ccccn2)c(O)c1C(c1ccccc1)c1c(C)nn(-c2ccccn2)c1O	86
Cc1c(C)c2ccc(NC(=O)c3cc4ccccc4o3)cc2[nH]c1=O	78
CCOc1cc(CNCCCn2ccnc2)ccc1OCc1ccccc1	23
C[C@H](NC(=O)c1cocn1)c1ccccc1NC(=O)c1cocn1	-7
O=C(CC(F)(F)F)NCc1ccccn1	-21
Cc1cc([C@H](Nc2ccccn2)c2ccccc2)c(NC(=O)c2ccccc2)s1	3
CCn1cc(Cl)c(-c2nnc(-c3cccs3)o2)n1	0
Cc1ncsc1C(=O)N1CCC2(CCCCC2)C1	-22
Cn1ccc(NC(=O)c2cccc3ccccc23)n1	4
CC1CCN(C(=O)NCC2CCC(F)(F)CC2)CC1n1ccnc1 (stereo unspecified)	12
Cc1cccnc1C(F)(F)C(=O)Nc1cc(C)c(O)c(C)c1	11
CC1=NN(c2ncc(C(F)(F)F)cc2Cl)C(=O)c2ccccc2O1	6

Compound	% Inhibition [%]
CCNC(=O)c1nc(-c2ccncc2)cs1	-16
Cc1cc(=O)[nH]c(-n2nc(C3CC3)cc2NC(=O)C(c2ccccc2)c2ccccc2)n1	87
O=C(NCc1ccco1)c1nc(-c2ccncc2)cs1	10
CC1(C)C(=O)NCCN1C(=O)c1ccc2nccnc2c1	9
Cn1ccc(C(=O)Nc2ccc(-c3ccccc3)cn2)cc1=O	-11
Cc1ccccc1[C@H]1CC(=O)Nc2c1c(C)nn2-c1nncc(-c2ccc(Cl)cc2)n1	15
COc1cccc([C@H]2CC(=O)Nc3c2cnn3C)c1	-11
CC(=O)c1ccc(NC(=O)Cn2c(-c3ccccc3)nc(C)cc2=O)cc1	10
CCOc1cc(CNc2cccc3ccccc23)cc(Br)c1OCC(=O)NC(C)(C)C	91
O=C(Nc1[nH]c(=O)ncc1F)c1cccc2ccccc12	72
CCn1c(=O)c(N2CCC[C@H](C(=O)NCc3cccc(C)c3)C2)nc2ccccc21	14
CC(C)c1ccc(Oc2cnn(-c3cccc(Cl)c3)c(=O)c2Nc2cccc(C(=O)NC3CC3)c2)cc1	54
Cc1ccc(C(=O)N2CC(C)CC(C)C2)cc1NCc1ncc[nH]1 (stereo unspecified)	8
COc1cccc(Cn2c(=O)c3sccc3n(CC(=O)Nc3ccc4c(c3)OCO4)c2=O)c1	16
C[C@H](NS(C)(=O)=O)C(=O)NC(C)(C)Cc1ccccc1Cl	2
O=C(Cn1nc(C2CC2)nc1C1CC1)N1CCOCC1	11
Cc1ccc(C(=O)Nc2ccc(N3CCN(CCC#N)CC3)cc2C(=O)O)cc1	-6
Cc1nc(CN2C(=O)C(=O)c3cc(Br)ccc32)cs1	9
CCN1CCN(c2nc(O)c3c(n2)NC(=O)C[C@H]3c2cccc(F)c2)CC1	-7
O=C1CCN(C(=O)COc2ccc(-c3ccccc3)cc2Cl)CCN1	-12
O=C(CN1CCC[C@H]1C1CCCC1)NCC1CCCCC1	61
O=S(=O)(c1cccc(Cl)c1)N1CCc2nc(N3CCCCC3)nc(Oc3ccccc3)c2C1	78

Compound	% Inhibition [%]
COc1ccc(NC(=O)CCC(=O)N2CCc3ccccc3C2)cc1	6
Nc1c(-c2nc3ccccc3[nH]2)c2nc3ccccc3nc2n1Cc1ccccc1F	62
O=C1C2C3C=CC(C3=C3CCCCC3)C2C(=O)N1c1cccc(Cl)c1 (stereo unspecified)	15
c1cc2c(cc1[C@H]1NCCCCCCO1)OCO2	-5
COCCOC(=O)c1cc(C(F)(F)F)cc(C(=O)OCCOC)n1	11
Cc1ccc(F)cc1NC(=O)N1CCC12CCC2	11
CS(=O)(=O)CC1(CC(=O)N[C@H](c2ccccc2)C2CCC2)CC1	11
O=C(C[C@@H]1NC(=O)c2ccccc2NC1=O)NCc1ccc(Cl)cc1Cl	-6
Cc1ccc(C(=O)N[C@@H](C)CCc2ccccc2)cc1S(=O)(=O)N1CCN(C)CC1	-22
O=C(Cc1nnc2ccc(C(=O)Nc3ccccc3)cn12)Nc1ccc(F)cc1	8
CO[C@@H](CNc1nc(C)c(S(N)(=O)=O)s1)c1ccc(F)cc1	-17
COc1c(Cl)cc(Cl)cc1C#N	-17
NC(=O)c1cc(Cl)c(Cl)c(Cl)c1	-22
CCN(CC)c1nc(-c2ccccc2)c(C#N)c(N)c1C#N	12
CCN(CC(=O)Nc1ccc2c(c1)OCCO2)C(=O)CCc1c(C)noc1Cl	5
CC(C)(C)OC(=O)NS(=O)(=O)NCc1ccccc1	4
O=C(NCCC1=CCOCC1)c1cnc2ccccn12	-2
Cc1nc(-c2ccc3[nH]c(=O)[nH]c3c2)cs1	9
CC1CC(C)CN(C(=O)c2cc(NC(=O)c3ccccc3)n(C)n2)C1 (stereo unspecified)	-14
COc1ccc(-c2cc(C(F)(F)F)nc(-n3nc(-c4cccc(OC)c4)c(Cl)c3-c3cccc(OC)c3)n2)cc1	92
CN(Cc1ccc(F)cn1)c1ccn(C)n1	8
C[C@@H]1CN(c2ccc(N)cn2)C[C@H](C)O1	-12
